In PubChem BioAssay:
Activity calls are given as the source filed them.

Key:
Albumin (Bos taurus) = Albumin (Bos taurus) (UniProt P02769); experiment: compounds binding labelled BSA control protein – biochemical, small-molecule microarray, Alexa647 label, 635/667 nm fluorescence, artefact control for SMM control protein annotation, profiling panel (AID 1118); conditions: BSA-A647 binding, fluorescence 635 nm, higher = more signal;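 also: score merges 667 nm emission intensity and signal-to-noise per printed compound spot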
Sequence of Albumin (Bos taurus) (P02769 whole entry, looked up): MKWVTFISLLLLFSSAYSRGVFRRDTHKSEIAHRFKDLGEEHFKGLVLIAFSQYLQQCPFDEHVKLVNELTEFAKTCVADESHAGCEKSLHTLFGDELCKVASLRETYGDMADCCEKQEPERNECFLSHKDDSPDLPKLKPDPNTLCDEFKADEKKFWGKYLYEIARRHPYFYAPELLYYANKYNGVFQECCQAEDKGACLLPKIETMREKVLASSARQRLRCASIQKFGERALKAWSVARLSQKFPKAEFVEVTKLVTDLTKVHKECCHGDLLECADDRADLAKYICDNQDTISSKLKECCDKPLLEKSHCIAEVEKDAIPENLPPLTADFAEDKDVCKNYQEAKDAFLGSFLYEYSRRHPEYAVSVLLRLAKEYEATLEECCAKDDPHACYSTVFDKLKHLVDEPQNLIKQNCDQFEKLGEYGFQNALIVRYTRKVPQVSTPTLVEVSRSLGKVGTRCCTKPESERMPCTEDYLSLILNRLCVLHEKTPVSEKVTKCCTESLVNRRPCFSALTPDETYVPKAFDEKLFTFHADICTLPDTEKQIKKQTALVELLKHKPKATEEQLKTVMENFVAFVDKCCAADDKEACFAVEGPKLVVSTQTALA

[1] = probe aXIP binding to arrayed compounds – biochemical, NeuroSMM set, 635/667 nm fluorescence, primary screen (AID 1119); conditions: small-molecule microarray, higher = more signal, called active from +8 up or from −8 down;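 also: probe is the protein aXip251-270 applied at 1 µg/mL to compound-printed slides; binding of probe to printed compounds measured as 667 nm fluorescence plus signal to noise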
[2] = probe aNOTCH3 binding on compound microarray – biochemical, small-molecule microarray, 635/667 nm fluorescence, primary screen (AID 1120); conditions: higher = more signal;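 also: probe is a biotin-tagged antibody raised against NOTCH3 rather than NOTCH3 protein; score merges spot fluorescence near 667 nm with spot signal to noise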
[3] = probe aNOTCH2 binding on compound microarray – biochemical, small-molecule microarray, 635/667 nm fluorescence, primary screen (AID 1121); conditions: higher = more signal;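 also: score merges feature fluorescence read at 667 nm with its signal to noise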
[4] = target: Carbonic anhydrase 2 (Homo sapiens) (UniProt P00918); experiment: compounds binding carbonic anhydrase 2 – biochemical, small-molecule microarray, Alexa647-labelled CAII, profiling panel (AID 1122); conditions: CAII-A647 binding fluorescence, higher = more signal
[5] = COS7 lysate on small-molecule microarray, probe aHis, 635 nm (AID 1123); conditions: COS7 cell lysate, fluorescence, higher = more signal;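 also: z-score combines 667nm fluorescence intensity with signal-to-noise per printed compound spot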
[6] = probe aLAP1 signal on lysate-treated microarray – cell lysate, small-molecule microarray, COS7 lysate, primary screen (AID 1124); conditions: probe aLAP1, fluorescence, higher = more signal;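 also: lysate comes from COS7 cells expressing LAP1 and is applied at 0.3 µg/mL; score merges spot fluorescence near 667 nm with signal-to-noise over triplicate slides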
Sam68 (KHDRBS1) = experiment: compounds binding KHDRBS1 protein – biochemical, small-molecule microarray, 635 nm fluorescence, primary screen (AID 1125); conditions: higher = more signal;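 also: score merges 667 nm channel intensity with signal to noise over triplicate slides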
[7] = system: Chordin-like protein 2 (CHRDL2); experiment: compounds binding chordin-like 2 – biochemical, small-molecule microarray, 635 nm fluorescence, primary screen (AID 1126); conditions: fluorescence 635 nm, higher = more signal;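 also: printed compound slides probed with Chrdl2 protein at 4 µg/mL for 1 h at 4 C; score merges 667 nm emission intensity with signal to noise over three replicate slides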
[8] = target: Concanavalin-A (Canavalia ensiformis) (UniProt P02866); experiment: compounds binding concanavalin A lectin – biochemical, small-molecule microarray, Alexa647 label, 635 nm, artefact control for SMM control protein annotation, primary screen (AID 1127); conditions: ConA-A647 binding fluorescence, higher = more signal;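 also: z combines 667 nm emission intensity with signal-to-noise across three replicate slides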
Sequence of Concanavalin-A (Canavalia ensiformis) (P02866 whole entry, looked up): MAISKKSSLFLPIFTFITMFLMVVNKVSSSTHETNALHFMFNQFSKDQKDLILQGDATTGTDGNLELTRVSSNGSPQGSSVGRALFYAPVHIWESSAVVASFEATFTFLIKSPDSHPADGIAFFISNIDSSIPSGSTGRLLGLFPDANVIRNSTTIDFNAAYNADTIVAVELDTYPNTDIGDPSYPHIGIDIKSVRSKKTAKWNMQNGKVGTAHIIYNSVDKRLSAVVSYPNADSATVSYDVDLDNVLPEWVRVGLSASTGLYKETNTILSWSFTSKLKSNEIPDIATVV

[9] = compounds binding Alexa647 anti-His antibody – biochemical, small-molecule microarray, 635 nm fluorescence, artefact control for SMM control protein annotation, primary screen (AID 1128); conditions: higher = more signal;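 also: score merges feature fluorescence with signal-to-noise for each printed compound spot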
[10] = system: Human papillomavirus type 1a E7 protein (residues 1-88); experiment: HPV1a E7 small-molecule binders, primary screen, biochemical, small-molecule microarray, residues 1-88, 635 nm (AID 1129); conditions: small-molecule microarray binding, fluorescence 635 nm; higher = more signal
[11] = target: Focal adhesion kinase 1 (Homo sapiens) (UniProt Q05397); experiment: PTK2 protein binding on printed compound slides – biochemical, small-molecule microarray, 635/667 nm fluorescence, BSA, DTT, primary screen (AID 1130); conditions: 635 nm fluorescence, higher = more signal;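 also: composite of spot emission at 667 nm and signal to noise over triplicate slides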
Sequence of Focal adhesion kinase 1 (Homo sapiens) (Q05397 whole entry, looked up): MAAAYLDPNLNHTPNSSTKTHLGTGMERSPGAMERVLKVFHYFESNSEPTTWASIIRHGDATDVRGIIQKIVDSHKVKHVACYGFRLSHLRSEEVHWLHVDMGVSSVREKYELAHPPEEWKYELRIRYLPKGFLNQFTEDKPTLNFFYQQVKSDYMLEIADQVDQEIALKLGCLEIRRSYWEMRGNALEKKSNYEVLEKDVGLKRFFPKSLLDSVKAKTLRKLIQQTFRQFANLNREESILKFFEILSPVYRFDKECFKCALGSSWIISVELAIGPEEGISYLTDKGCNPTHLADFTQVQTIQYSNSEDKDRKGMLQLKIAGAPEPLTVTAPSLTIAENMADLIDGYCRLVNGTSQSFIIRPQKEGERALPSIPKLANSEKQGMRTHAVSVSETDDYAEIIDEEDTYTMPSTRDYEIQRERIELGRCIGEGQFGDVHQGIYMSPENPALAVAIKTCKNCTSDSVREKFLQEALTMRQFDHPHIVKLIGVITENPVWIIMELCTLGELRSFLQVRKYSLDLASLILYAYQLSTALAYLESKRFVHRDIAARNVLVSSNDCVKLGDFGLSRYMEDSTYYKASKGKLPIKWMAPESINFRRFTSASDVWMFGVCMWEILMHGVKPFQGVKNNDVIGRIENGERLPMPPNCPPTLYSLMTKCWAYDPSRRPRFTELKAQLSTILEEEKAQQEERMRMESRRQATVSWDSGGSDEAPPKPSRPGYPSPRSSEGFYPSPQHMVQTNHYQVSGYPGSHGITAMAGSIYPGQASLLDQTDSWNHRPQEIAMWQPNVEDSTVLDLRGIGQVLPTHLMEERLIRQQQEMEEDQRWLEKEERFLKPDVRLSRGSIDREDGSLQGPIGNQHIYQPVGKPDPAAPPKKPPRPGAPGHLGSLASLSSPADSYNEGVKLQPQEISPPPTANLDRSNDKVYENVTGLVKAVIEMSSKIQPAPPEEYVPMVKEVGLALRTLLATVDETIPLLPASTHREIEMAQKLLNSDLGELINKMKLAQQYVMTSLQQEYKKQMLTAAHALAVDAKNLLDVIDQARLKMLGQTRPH

[12] = system: Fibrinogen (Alexa647-labelled); experiment: Alexa647-fibrinogen binding to printed small molecules – biochemical, small-molecule microarray, 635/667 nm fluorescence, artefact control for SMM control-protein annotation, profiling panel (AID 1131); conditions: fibrinogen-A647 binding fluorescence, higher = more signal;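 also: z-score merges 667 nm fluorescence with per-spot signal-to-noise over triplicate slides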
[13] = target: Follistatin (Homo sapiens) (UniProt P19883); experiment: FST protein binding to printed compounds – biochemical, small-molecule microarray, 635/667 nm fluorescence, primary screen (AID 1132); conditions: 635 nm fluorescence, higher = more signal
Sequence of Follistatin (Homo sapiens) (P19883 whole entry, looked up): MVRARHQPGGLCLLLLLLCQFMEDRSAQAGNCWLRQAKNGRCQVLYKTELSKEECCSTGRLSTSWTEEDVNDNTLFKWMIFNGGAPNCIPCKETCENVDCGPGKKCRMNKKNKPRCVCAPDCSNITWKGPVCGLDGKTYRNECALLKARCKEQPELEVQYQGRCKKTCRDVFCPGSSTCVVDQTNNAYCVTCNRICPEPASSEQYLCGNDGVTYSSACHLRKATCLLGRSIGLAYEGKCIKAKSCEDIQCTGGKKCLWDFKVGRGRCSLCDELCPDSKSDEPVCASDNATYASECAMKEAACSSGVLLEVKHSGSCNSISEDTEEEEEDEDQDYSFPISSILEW

[14] = target: Fibroblast growth factor 2 (Homo sapiens) (UniProt P09038); experiment: basic fibroblast growth factor binding to printed compounds – biochemical, small-molecule microarray, 635/667 nm fluorescence, primary screen (AID 1133); conditions: FGF2, fluorescence 635/667, higher = more signal
Sequence of Fibroblast growth factor 2 (Homo sapiens) (P09038 whole entry, looked up): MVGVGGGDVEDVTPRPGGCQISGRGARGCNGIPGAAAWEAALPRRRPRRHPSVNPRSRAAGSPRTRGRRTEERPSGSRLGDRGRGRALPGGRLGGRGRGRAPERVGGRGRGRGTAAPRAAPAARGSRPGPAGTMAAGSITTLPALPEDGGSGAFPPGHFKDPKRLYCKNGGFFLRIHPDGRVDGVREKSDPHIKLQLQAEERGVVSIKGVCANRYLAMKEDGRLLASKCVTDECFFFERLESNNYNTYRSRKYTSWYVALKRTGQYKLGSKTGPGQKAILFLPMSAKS

[15] = JC-1 mitochondrial potential readout, lung cancer cells – cell-based, A549, JC-1 fluorescence, basal, 24 h, 100 nL, profiling panel (AID 1138); conditions: higher = more signal;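 also: A549 lung adenocarcinoma cells under basal conditions with no added stimulus; test concentration not given here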
Lefty1 = Lefty1 protein binding to printed compounds – biochemical, small-molecule microarray, 635/667 nm fluorescence, primary screen (AID 1139); conditions: fluorescence 635/667, higher = more signal
[16] = system: wheat germ agglutinin (Triticum aestivum), Alexa647-labelled; experiment: Alexa647-WGA lectin binding to printed small molecules – biochemical, small-molecule microarray, 635/667 nm fluorescence, artefact control for SMM control-protein annotation, profiling panel (AID 1140); conditions: WGA-A647 binding, 635 nm fluorescence, higher = more signal;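 also: score merges 667 nm feature emission with signal to noise over triplicate slides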
[17] = target: Luciferin 4-monooxygenase (Photinus pyralis) (UniProt P08659); experiment: inhibition of purified Photinus pyralis luciferase – biochemical, luminescence, purified enzyme, 2006 set, primary screen (AID 1141); conditions: purified firefly luciferase, SteadyGlo luminescence, 30 min; higher = more signal, called active from +8 up or from −8 down;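 also: cell-free assay with purified firefly luciferase at 100 ng per well in PBS; test concentration not given here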
Sequence of Luciferin 4-monooxygenase (Photinus pyralis) (P08659 whole entry, looked up): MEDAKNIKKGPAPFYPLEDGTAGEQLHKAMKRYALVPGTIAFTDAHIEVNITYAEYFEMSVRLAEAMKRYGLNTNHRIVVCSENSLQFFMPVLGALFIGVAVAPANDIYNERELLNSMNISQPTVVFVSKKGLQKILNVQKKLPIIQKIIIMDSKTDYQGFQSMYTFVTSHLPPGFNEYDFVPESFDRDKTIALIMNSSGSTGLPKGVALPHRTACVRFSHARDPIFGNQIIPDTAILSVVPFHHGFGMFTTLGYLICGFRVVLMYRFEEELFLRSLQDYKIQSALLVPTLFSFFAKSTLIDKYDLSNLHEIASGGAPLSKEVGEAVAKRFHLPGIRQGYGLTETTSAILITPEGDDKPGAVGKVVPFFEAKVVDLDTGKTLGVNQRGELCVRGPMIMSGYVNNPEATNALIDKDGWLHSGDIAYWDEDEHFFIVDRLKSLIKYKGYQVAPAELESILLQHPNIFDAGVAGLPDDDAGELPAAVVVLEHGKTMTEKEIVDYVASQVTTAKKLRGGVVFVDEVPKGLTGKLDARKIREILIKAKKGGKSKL

SMILES | composite z-score (Albumin (Bos taurus)) | composite Z-score [1] | composite z-score [2] | composite z-score [3] | composite z-score [4] | composite z-score [5] | composite z-score [6] | composite z-score (Sam68 (KHDRBS1)) | composite z-score [7] | composite z-score [8] | composite z-score [9] | composite z-score [10] | composite z-score [11] | composite z-score [12] | composite z-score [13] | composite z-score [14] | z-score [15] | composite z-score (Lefty1) | composite z-score [16] | z-score [17]
C[C@H]1CC[C@H]2C(=O)OC(COc3ccc(C(C)(C)C)cc3)CN2[C@@H]1c1ccc(Br)cc1 (stereo not given in full) | 0.654 | 0.455 (inactive) | -0.165 | -0.189 | 0.267 | 1.42 | 0.2 | 0.961 | 0.186 | 1.02 | 0.148 | 1.15 | 0.29 | 0.819 | 0.312 | 0.118 | 1.28 | 0.334 | 0.264 | -1.37 (inactive)
CO[C@@H]1COC(=O)CC=C[C@H](C)[C@H](OC)COC(=O)[C@@H]2CCCN2C(=O)CC=C[C@H]1C | -0.568 | 0.598 (inactive) | -0.116 | -0.154 | -0.623 | -0.301 | 0.569 | 0.442 | 1.44 | -0.371 | -0.51 | -0.838 | -0.226 | -2.24 | 1.38 | 1.69 | -0.213 | 1.45 | -1.11 | -0.577 (inactive)
CCOC(=O)[C@H](CC(C)C)NC(=O)CCC1CC(OC(=O)NCc2ccc3c(c2)OCO3)CC2(CCCC(COC(=O)NCCC(C)C)O2)O1 (stereo not given in full) | 0.42 | 0.231 (inactive) | -0.0555 | -0.112 | 0.515 | 0.298 | 0.0199 | -0.557 | -0.085 | -0.746 | 0.348 | -0.438 | 0.0454 | -0.27 | -0.14 | 0.279 | 0.471 | 0.172 | 0.182 | 0.537 (inactive)
O=C1C2=CC[C@H]3C(=O)N(C4CCCCC4)C(=O)[C@H]3[C@H]2[C@H](O)[C@@H]2O[C@H]12 | 0.964 | -0.631 (inactive) | -0.199 | -0.149 | 0.335 | -0.888 | -0.17 | -2.02 | 0.0365 | -0.21 | -0.242 | -0.958 | -0.504 | 0.0555 | -0.864 | -0.682 | -1.65 | -0.455 | -0.685 | -0.389 (inactive)
COc1cccc([C@H]2Oc3ccc(OC)cc3C(=NO[C@@H](C)c3cc(-c4c(C)cc(C)cc4C)no3)[C@@H]2O)c1 | -1.31 | -0.238 (inactive) | -0.305 | -0.155 | 0.108 | -0.552 | 0.843 | -0.156 | -0.861 | -1.57 | -0.314 | -0.358 | -0.364 | -1.51 | -2.57 | -2.11 | 0.611 | -2.4 | -0.52 | 0.995 (inactive)
